# Data published in PMC4336329 (PLoS ONE, 2015).
# Screen size: about 310,000 compounds; about 14,000 (4.5%) showed an effect of 50% or more. Effects have a minus sign here. The sample as a whole holds a higher share of strong results than the screen did.
# Biological target: human ether-à-go-go-related gene (hERG) potassium channel (human, UniProt Q12809)
# Test: primary screen, population patch clamp on CHO cells stably expressing hERG; higher = less effect of the substance
# 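Also: peak tail current of the secondary pulse compared with the same well before compound.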
# human ether-à-go-go-related gene (hERG) potassium channel, sequence (Q12809 whole entry, looked up): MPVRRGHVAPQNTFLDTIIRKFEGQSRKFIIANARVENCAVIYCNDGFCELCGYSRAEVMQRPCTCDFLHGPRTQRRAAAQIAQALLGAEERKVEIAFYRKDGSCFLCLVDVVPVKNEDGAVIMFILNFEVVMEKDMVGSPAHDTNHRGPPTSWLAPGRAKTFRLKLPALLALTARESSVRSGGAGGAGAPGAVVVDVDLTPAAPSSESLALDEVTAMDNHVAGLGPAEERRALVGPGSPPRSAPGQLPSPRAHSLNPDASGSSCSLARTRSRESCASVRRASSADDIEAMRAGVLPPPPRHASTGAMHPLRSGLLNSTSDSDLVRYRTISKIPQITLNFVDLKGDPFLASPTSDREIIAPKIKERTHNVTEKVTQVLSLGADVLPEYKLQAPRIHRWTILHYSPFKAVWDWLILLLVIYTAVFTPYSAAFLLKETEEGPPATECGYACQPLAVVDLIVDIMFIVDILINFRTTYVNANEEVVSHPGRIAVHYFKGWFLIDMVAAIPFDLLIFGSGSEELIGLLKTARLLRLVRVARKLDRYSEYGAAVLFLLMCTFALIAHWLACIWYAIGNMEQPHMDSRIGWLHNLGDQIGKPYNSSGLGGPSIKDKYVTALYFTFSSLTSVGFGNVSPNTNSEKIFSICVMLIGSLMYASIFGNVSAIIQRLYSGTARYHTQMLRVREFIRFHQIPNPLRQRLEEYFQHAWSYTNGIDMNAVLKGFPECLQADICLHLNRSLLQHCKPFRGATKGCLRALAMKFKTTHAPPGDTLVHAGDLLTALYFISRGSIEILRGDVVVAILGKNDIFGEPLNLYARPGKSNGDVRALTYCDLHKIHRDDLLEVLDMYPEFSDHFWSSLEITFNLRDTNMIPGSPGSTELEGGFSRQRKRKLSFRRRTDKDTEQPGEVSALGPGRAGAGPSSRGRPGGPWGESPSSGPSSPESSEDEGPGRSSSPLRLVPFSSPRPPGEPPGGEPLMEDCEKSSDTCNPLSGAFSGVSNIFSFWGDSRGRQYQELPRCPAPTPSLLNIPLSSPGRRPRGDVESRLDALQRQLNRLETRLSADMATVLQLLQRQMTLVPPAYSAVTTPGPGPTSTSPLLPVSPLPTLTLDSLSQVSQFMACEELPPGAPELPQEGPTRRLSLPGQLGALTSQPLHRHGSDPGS
row,SMILES,"hERG current change (%, negative = inhibition) at 10uM [%]"
1,COc1cccc(C2CCCN2Cc2nc(-c3cnccn3)no2)c1 (stereo not shown),7.84
2,CCN(CC)CCOCCOc1ccccc1F,-3.91
3,Cc1ccc(C(=O)N/C(=C\c2cccs2)C(=O)NCCCn2ccnc2)cc1C,-61
4,CCC1CCCCN1C(=O)NC(=O)c1ccccc1 (stereo not shown),30.3
5,O=C(CCCn1c(=O)c2sccc2n(Cc2ccc(F)cc2)c1=O)NCc1ccco1,-30.2
6,CCOc1cc(CN2CCCC(C(=O)c3cccc(C(F)(F)F)c3)C2)ccc1O (stereo not shown),-61.2
7,COc1ccc(C2CC(c3cccs3)=NN2C(=O)CSc2nncn2C)cc1OC (stereo not shown),4.67
8,COc1cc(C(=O)N/N=C(\C)Cc2ccccc2)cc(OC)c1OC,9.1
9,CC(O)CNc1nc2sc3c(c2c(=O)n1Cc1ccco1)CCCCC3 (stereo not shown),4.61
10,CCCCCCn1cc(C(=O)OCC)c(=O)c2cc(F)c(F)cc21,-52.6
11,COc1ccc(N2CCN(c3ncnc4scc(-c5ccccc5)c34)CC2)cc1,18.6
12,COc1ccc(F)cc1C(=O)C1CCCN(Cc2c[nH]c3ccccc23)C1 (stereo not shown),-63.8
13,CCN(CC)CCNC(=O)c1cn(CC)c2ccc(S(=O)(=O)N(C)C)cc2c1=O,11.1
14,CC1CN(C(=O)/C=C/c2ccc3c(c2)OCO3)CC(C)O1 (stereo not shown),-21
15,C[C@H]1CN=C(N(C)C)N1CCCCc1ccccc1,-25.5
16,CC(O)(C#CCN1CCCCC1)c1ccccc1 (stereo not shown),1.9
17,NC1=NC(=O)C(CC(=O)c2ccc(Cl)cc2)S1 (stereo not shown),1.23
18,CN1CCN(S(=O)(=O)c2cccc(C(=O)N(C)C(c3ccccc3)c3ccccc3)c2)CC1,-4.72
19,COc1ccc(Cl)cc1NC(=O)CN1CCN(S(=O)(=O)N2CCOCC2)CC1,-55.9
20,O=C(CC12CC3CC(CC(C3)C1)C2)Nc1ccc2c(c1)COC2=O,-9.44
21,COc1ccccc1OCCNC(=O)/C=C/c1ccc([N+](=O)[O-])cc1,-49.2
22,Cc1ccc(NC(=O)CSc2nnc(-c3cccnc3)n2-c2ccc(C)cc2)cc1,-21.4
23,COc1cc(OC)c2ccc(=O)oc2c1C(CC(=O)N1CCCC1)c1ccc(N(C)C)cc1 (stereo not shown),10.2

row,SMILES,"hERG current change (%, negative = inhibition) at 10uM [%]"
1,CCN(CC(=O)Nc1cccc(S(=O)(=O)N2CCOCC2)c1)Cc1ccccc1,-4.27
2,O=C(OCC(=O)N1CCCc2ccccc21)c1cc(Br)ccc1O,12.4
3,CCC(=O)Nc1nc2ccc(NC(=O)c3cc(OC)c(OC)c(OC)c3)cc2s1,-9.76
4,CN1CCN(CCC(=O)N/N=C/c2cc([N+](=O)[O-])ccc2O)CC1,1.18
5,COc1cc(OC)cc(-c2c(C#Cc3ccsc3)c3cc(-c4ccc5c(c4)OCCO5)ccc3n2C)c1,7.37
6,CCC(C)(C)NC(=O)Cn1c(-c2ccc(C)cc2)noc1=O,13.5
7,COc1ccc(CN2CCN(Cc3c[nH]c4ccccc34)CC2CCO)c(F)c1 (stereo not shown),-41.4
8,CCN(CC)CCOC(=O)C(c1ccccc1)c1ccccc1.Cl,-52.2
9,O=C1CC(C(=O)N2CCOCC2)C2(CCCCC2)O1 (stereo not shown),17.8
10,COCCN(C(=O)COC(=O)c1sccc1C)c1c(N)n(Cc2ccccc2)c(=O)[nH]c1=O,15.4
11,COc1cc(C(=O)Nc2ccc3nc(N4CCN(C)CC4)cc(C)c3c2)cc(OC)c1OC,-38.7
12,Cc1ccc(Sc2cc(C(=O)NCCCN(C)C)c3ccccc3n2)cc1,-56.5
13,COC(=O)CCCC(=O)N1CCCC(C(=O)c2ccccc2SC)C1 (stereo not shown),-8.08
14,CC(=O)c1cccc(NC(=O)COC(=O)CCc2ccc(S(=O)(=O)N3CCOCC3)cc2)c1,6.05
15,Cc1cc(C(F)F)n2ncc(C(=O)NCCc3ccccc3Cl)c2n1,-56.7
16,Cc1ccc(C)c(C(C)NC(=O)C2CCCO2)c1 (stereo not shown),17.6
17,CC1=C(C(=O)N2CCCCC2)C2(CCC(C)CC2)OC1=O (stereo not shown),-6.74
18,O=C(CS(=O)(=O)c1ccc(F)cc1)Nc1nnc(-c2cccs2)o1,13.3
19,CCCCOc1ccc(C(=S)N2CCC(C(N)=O)CC2)cc1,6.67
20,C=CCn1cc(C(=O)NCCN(CC)CC)c(=O)c2cc(S(=O)(=O)N3CCCCCC3)ccc21,-71.6
21,COc1cc(C2NC(=O)CCC2[N+](=O)[O-])cc(OC)c1OC (stereo not shown),29.6
22,COc1ccc(C(=O)C2CCCN(Cc3c[nH]c4ccccc34)C2)c(OC)c1 (stereo not shown),-70.8
23,COc1ccc(N2CCc3c(C)nc4c(OC)cc(OC)cc4c32)cc1,-75

row,SMILES,"hERG current change (%, negative = inhibition) at 10uM [%]"
1,O=C(CN1CCC(NC(=O)Nc2ccccc2)CC1)Nc1ccccc1F,-18.3
2,CC(CCc1ccccc1)NCc1cccc2ccccc12.O=C(O)C(=O)O (stereo not shown),-60.9
3,COc1ccc2[nH]c(=O)c(CN(CC3CCCO3)C(=S)Nc3cccc(C)c3)cc2c1 (stereo not shown),16.3
4,CCOC(=O)/C=c1\s/c(=C\c2ccc(C(F)(F)F)cc2)c(=O)n1CC(=O)NCc1ccco1,5.47
5,CCn1c(SCC(=O)c2ccc(OC)cc2)nnc1C1CC1,6.73
6,Cc1ccc(NC2CCCN(C(=O)c3snnc3C)C2)cc1C (stereo not shown),0.46
7,O=C(C1CCN(c2ncnc3c2sc2cccc(F)c23)CC1)N1CCOCC1,-27.8
8,O=C(c1ccncc1)N(Cc1ccco1)Cc1cc2ccccc2[nH]c1=O,-43.5
9,O=C(NC1CCN(Cc2ccc(F)cc2)CC1)c1ccccc1,-50.2
10,Cc1ccsc1C(=O)C1CCCN(Cc2cn(C)nc2C)C1 (stereo not shown),-40.9
11,CCCN1C2CCCC1CC(NC(=O)Nc1cccc(C(C)=O)c1)C2 (stereo not shown),-5.62
12,CCOC(=O)c1cnc2ccc(OCC)cc2c1NCc1cccnc1.Cl,-77.4
13,CNC(=O)COc1coc(CN2CCN(C(=O)c3ccco3)CC2)cc1=O,7.13
14,COc1ccc(NC(=S)N(CCN(C)C)C(C)c2ccncc2)cc1Cl (stereo not shown),-59.9
15,CCN1C(=NCCOC)N[C@@H](CCc2ccccc2)[C@H](C(=O)OC)[C@H]1C,-1.21
16,COc1ccccc1NC(=O)CSc1ncn(-c2ccccc2)n1,-41.1
17,Cc1cccc(NC(=O)C(=O)C2C(=O)Nc3ccccc32)c1 (stereo not shown),4.05
18,Cc1cccc(C)c1OCC(=O)N1CC2(C)CC1CC(C)(C)C2 (stereo not shown),-7.94
19,CC(C)(C)c1ccc(/C=C(\c2nc3ccccc3[nH]2)S(=O)(=O)c2ccccc2)cc1,0.84
20,CC(=O)Nc1cccc(-c2nnc(SCC(=O)n3c4c(c5ccccc53)CCCC4)n2C)c1,2.33
21,CCc1ccccc1Nc1nc(-c2cccnc2)cs1,-3.32
22,CCOc1c2ccc(C(=O)NCc3ccco3)cc2nn1CCOC,-0.63
23,COc1ccc(S(=O)(=O)N2CCC(N3CCCCC3)CC2)cc1,-11.7

row,SMILES,"hERG current change (%, negative = inhibition) at 10uM [%]"
1,O=C(NCCc1ccc(Cl)cc1)C1CCN(S(=O)(=O)c2ccc(-n3cnnn3)cc2)CC1,-69
2,Cc1ccc(CNc2ccc3c(c2)ncn3C)cc1,-33.8
3,O=c1cccc2n1CC1CC2CN(C(c2ccccc2)c2sc3ncnn3c2O)C1 (stereo not shown),15.1
4,CC/C(=N\NC(=O)c1ccc(-c2ccccc2)cc1)C12CC3CC(CC(C3)C1)C2,0.121
5,COc1ccc(OCC(=O)N/N=C(\C)CC(=O)Nc2ccc(OC)cc2[N+](=O)[O-])cc1,-93.8
6,COC(=O)c1ccc(Cn2nc(C)c(Cl)c2C)o1,8.75
7,CSc1nc(N2CCN(Cc3ccc4c(c3)OCO4)CC2)c2ccccc2n1,-16.7
8,CCOC(C[n+]1c(-c2ccccc2)cc(C)cc1-c1ccccc1)OCC.[O-][Cl+3]([O-])([O-])[O-],3.9
9,CCOC(=O)N1CCN(c2nc(-c3cccc(OC)c3)cc(C(F)(F)F)n2)CC1,6.67
10,COc1ccc(S(=O)(=O)Cc2ccc(C(=O)N3CCN(c4ccccn4)CC3)o2)cc1,-27.9
11,COc1ccc(C2NN=C(c3ccc(C)cc3)S2)cc1 (stereo not shown),4.2
12,Cc1cc(C)c(-n2c(C)cc(/C=C3/NC(=O)NC3=O)c2C)c(C)c1,-9.75
13,O=C(CSc1ccccc1)Nc1cccc(S(=O)(=O)N2CCOCC2)c1,-25.4
14,Cc1ccc(-n2c(O)c(C=N)c(=O)n(-c3ccc(C)cc3)c2=O)cc1,-8.85
15,CC(OC(=O)C1CCC(=O)N1)C(=O)Nc1cc(Cl)cc(Cl)c1 (stereo not shown),2.72
16,O=C(CSc1ccccn1)Nc1cccc(NC(=O)CSc2ccccn2)n1,-11.9
17,Cc1ccc(-c2noc(-c3ccno3)n2)cc1,9.19
18,C[C@H]1CN=C(N(C)C)N1CCc1ccc(F)cc1,-12.4
19,Cc1ccc(S(=O)(=O)N(C)C)cc1NC(=O)C1CCCCC1,-1.12
20,CCc1cc(=O)oc2cc(C)cc(OC(C)C(=O)NCc3ccncc3)c12 (stereo not shown),-56.8
21,CCCC(=O)N1CCCC(C(=O)c2ccc(OC)c(OC)c2)C1 (stereo not shown),12.7
22,CCOc1ccc(C2C(C#N)=C(N)N3C(=C2C#N)Sc2ccccc23)cc1 (stereo not shown),9.5
